Vaccinia Venus: vaccinia inhibition (Venus reporter); Vaccinia virus Venus reporter expression, fluorescence; Potency, µM (doses to about 36.5 µM), inactives show at the top dose activity change, negative = inhibition, usual class: inhibitors; 0.46% of 330,000 active; AID 720580; calls by dose curve; tested in A549 cells; further: potency means the concentration at half of the fitted maximal effect; on the % scale 0 is the no-effect control and ±100 the full control effect; nearly all actives have a fitted effect of over 30% in size
VACV mCherry inh: inhibitors of vaccinia virus infection (mCherry reporter signal); Vaccinia virus mCherry reporter infection, fluorescence; Potency, µM (top dose mostly 36.5 µM), without a hit: at the top dose activity change, negative = inhibition, usual class: inhibitors; 0.63% of 310,000 active; AID 720579; calls by dose curve; tested in A549 cells; further: potency means the concentration at half of the fitted maximal effect; on the % scale 0 is the no-effect control and ±100 the full control effect; nearly all actives have a fitted effect of over 35% in size
MARV entry inh: blocks Marburg virus binding to or entry into cells; Marburg virus pseudotyped entry inhibition, cell reporter; Potency, µM (titrated, usually from 37.8 µM), for the others: at the top dose activity change, negative = inhibition, usual class: inhibitors; 1.8% of 300,000 active; AID 540276; calls by dose curve; tested in HEK293 cells; further: potency means the concentration at half of the fitted maximal effect; on the % scale 0 is the no-effect control and ±100 the full control effect
Shiga toxin inh: Shiga toxin inhibition. Vero cells, Shiga toxin protein synthesis inhibition reporter. inhibition, % at 38.7 µM. 9.2% of 290,000 active. AID 2315; in the data active means inhibition mostly above about 28%, no sharp cut-off; inactive means mostly below about 43%; further: 0% is about no effect
Lassa entry inh: inhibitors of Lassa virus binding or cell entry. Lassa virus pseudotype entry inhibition, cell reporter. Potency, µM (series often up to 37.9 µM), for the others: at the top dose activity change, negative = inhibition, hits mostly inhibitors. 1.2% of 300,000 active. AID 540256; calls by dose curve; tested in HEK293 cells; further: potency means the concentration at half of the fitted maximal effect; on the % scale 0 is the no-effect control and ±100 the full control effect; nearly all actives have a fitted effect of over 50% in size
Cycloheximide cs: affects cycloheximide protein synthesis inhibition readout, counter-screen; max response, %; 12% of 300,000 active; cell reporter, cycloheximide protein synthesis inhibition counterscreen; in the data active means max response mostly above about 13%, no sharp cut-off; inactive means mostly below about 14%; further: read at 38.3 µM for the half of the compounds with a filed dose; 0% is about no effect
Numbers without * were called inactive; i = inactive; ? = inconclusive; nt = no result shown; [ ] = dose if it differs, or a comment. Only a selection was taken, and hits are over-represented in it overall.

SMILES	Vaccinia Venus	VACV mCherry inh	MARV entry inh	Shiga toxin inh	Lassa entry inh	Cycloheximide cs
CSc1ccccc1NC(=O)c1cnc2scc(C)n2c1=O	-23%	-6%	nt	28*	nt	25*
Cc1ccc(CNC(=O)CSc2c3c(nc4cc(Cl)ccc24)CCCC3)o1	nt	nt	?	-11	21µM*	2
CC1CN(C(=O)c2ccc(CNS(=O)(=O)c3cccc(C(F)(F)F)c3)cc2)CC(C)O1 (configuration not stated)	-13%	-7%	13µM*	1	-30%	-3
Nc1c(C(=O)C2CC2)sc2nc3c(cc12)CCC3	nt	nt	nt	66*	nt	43*
COc1cccc(OC)c1C(=O)Nc1nc2ccc(S(C)(=O)=O)cc2s1	5%	i	?	-14	?	-3
CCCCC(=O)Nc1ccc2c(c1)oc1ccccc12	-22%	-24%	-1%	73*	?	25*
CCc1nc2ccc(C(=O)N(C)CCCN(C)C)cn2c1N(C)CCCc1ccccc1	1%	1%	nt	nt	nt	nt
O=C(c1cc2ccccc2oc1=O)N1CCCC1	-7%	-10%	?	-1	0%	-4
Cc1cc(C)c2c(=N)c3ccccc3n(CCCCCCCCn3c4ccccc4c(=N)c4c(C)cc(C)nc43)c2n1	10µM*	10µM*	7.1µM*	nt	?	nt
Cc1nc2ccccn2c1-c1csc(Nc2cccc(O)c2)n1	?	?	?	32	?	2
c1ccc2c(-c3csc(-c4ccncc4)n3)c[nH]c2c1	nt	nt	nt	96*	nt	45*
COc1ccc(CNS(=O)(=O)c2ccccc2Br)cc1	nt	nt	nt	13	nt	20
COc1ccc(C(=O)CN2C(=O)c3ccccc3C2=O)c(OC)c1	nt	nt	nt	-15	nt	15*
OC(c1ccc2c(c1)CN(Cc1ccc3nsnc3c1)CCO2)C1CCCCC1 (configuration not stated)	-2%	-10%	nt	nt	nt	nt
CCN1CCN(C(=O)c2cnn(-c3ccc(F)cc3)c2-n2cccc2)CC1	-3%	-9%	nt	nt	24%[46.1 µM]	nt
CCCC(=O)NC(=S)Nc1sc2c(c1C(N)=O)CCC2	nt	nt	-7%	65	14%	17
c1ccc(COc2ncnc3c2ncn3CCCNCC(c2ccccc2)c2ccccc2)cc1	14µM*	?	nt	nt	nt	nt
COc1ccc(C(=O)Nc2ccc(Cl)c(S(=O)(=O)N3CCOCC3)c2)cc1	-3%	i	?	nt	?	nt
CC1(C)CCC(=O)N2CC[C@H]3C[C@H](OC(=O)Nc4ccccc4)C[C@@H]1[C@H]32	-14%	-17%	nt	39*	nt	36*
O=C(CC1c2ccccc2C=C(c2ccsc2)N1c1ccc(-c2cccnc2)cc1)C1CC1 (configuration not stated)	1%	31%	nt	nt	nt	nt
COc1ccc2cc(C(=O)c3ccccc3)c(=O)oc2c1	0%	-1%	?	94*	?	45*
O=S(=O)(c1ccc2ncccc2c1)N1CCN(c2nc(-c3cccs3)nc3ccccc23)CC1	-18%	-1%	nt	nt	nt	nt
Oc1ccc2ccccc2c1N=Nc1ccccn1	-20%	nt	?	18	8.9µM*	15
Cc1cc(Cl)ccc1OCC(=O)N1CCCN(C(=O)COc2ccc(Cl)cc2C)CC1	-17%	-6%	15µM*	15	?	-1
ClCCN(CCCl)c1ccc(C=NNc2ncccn2)cc1	-23%	-14%	?	nt	?	nt
SMILES	Vaccinia Venus	VACV mCherry inh	MARV entry inh	Shiga toxin inh	Lassa entry inh	Cycloheximide cs
CC(=O)OCC(=O)c1ccc2ccn(C(C)=O)c2c1	nt	nt	2%	32	10%	25*
C/C(=N\NC(=O)c1cc(C)nc2ccccc12)c1ccco1	-9%	7%	?	1	?	-1
O=C1[C@H]2[C@@H]3[C@@H](O)[C@H](O)CC(=NOCc4ccccc4)[C@H]3CC[C@H]2C(=O)N1Cc1ccc2c(c1)OCO2	nt	nt	-38%[14.2 µM]	nt	-19%[14.3 µM]	nt
COc1ccc(CNC(=O)CCS(=O)(=O)c2ccc3c(c2)CCN3C(C)=O)cc1	-7%	-1%	-1%[46.1 µM]	16	-18%[46.1 µM]	-3
CC(=O)c1ccc(N2CCN(C(=O)NCc3noc4ccc(C)cc34)CC2)cc1	-9%	-9%	nt	nt	-18%[46.1 µM]	nt
Nc1c(C(=O)Nc2ccc(C(=O)O)cc2)sc2nc3c(cc12)CCCC3	3%	-14%	25%[46.1 µM]	nt	?	nt
COc1ccc(CNC(=O)Cn2c(=O)ccc3cc(S(=O)(=O)N4CCCC4)ccc32)cc1	-6%	2%	nt	nt	7%[46.1 µM]	nt
O=C1CN(C(=O)c2cc3ccccc3o2)c2ccccc2N1	-17%	i	15%	42*	?	18*
CCCCc1nc2cc(C(=O)N3CCCCC3C(=O)OC)ccc2o1 (configuration not stated)	0%[7.34 µM]	i[7.34 µM]	nt	57*	nt	39*
N=c1nc2n(cc1F)C1OC(CO)C(O)C1O2 (configuration not stated)	?	5.6µM*	-24%	nt	-21%[46.1 µM]	nt
CC(=O)CSc1ccc(-c2nc3cc(C)c(C)cc3[nH]2)cn1	-13%	-26%	?	2	?	-2
CCC(=O)N1CCc2cc(Br)cc(S(=O)(=O)N3CCC(C(=O)N(CC)CC)CC3)c21	-12%	-21%	1%[46.1 µM]	nt	1%[46.1 µM]	nt
NC(=S)Nc1cc2ccccc2c2ccccc12	nt	nt	-21%	-2	-11%	2
Cc1ccccc1CSCC(=O)NCc1ccco1	-16%	i	?	36*	?	21
Cc1ccc2nc(SC(C)C(=O)N3CCCCC3)[nH]c2c1 (configuration not stated)	-16%	-10%	13%[46.1 µM]	105	?	35*
O=c1c2c(nc3cc(-c4ccccc4)[nH]n13)CCC2	-21%	nt	-21%	95*	4µM*	58*
CC(C)NC(=O)c1cc2cc(Br)ccc2oc1=O	-8%	i	-2%	86*	2%	30*
CN(C)c1ccc(/C=N/OC(=O)Nc2ccccc2)cc1	2%	-16%	?	52*	?	37*
COc1ccc(N2CCN(c3cc(C)c4ccc(O)cc4n3)CC2)cc1	-18%	?	nt	17	nt	1
COc1ccc(-n2c(-c3ccc(C)cc3)cc3c2CC(C)(C)CC3=O)c(OC)c1	-1%	2%	?	nt	?	nt
Cc1ccc(OCc2nc3ccccc3[nH]2)cc1	-22%	i	?	57*	?	61*
COc1cccc(/C=N/Nc2nc(N3CCCC3)nc(N3CCCC3)n2)c1O	-26%	-14%	26µM*	23	16%	3
CCCCOc1ccc(CSCCN)cc1Cl	nt	nt	nt	73*	nt	23*
CCc1ccc(NC(=O)N2CCOc3ccc(Cl)cc32)cc1	-10%	-10%	nt	nt	13%[46.1 µM]	nt
CCCN(Cc1nnc(-c2ccccc2Cl)o1)C(=O)COc1ccc(Cl)cc1	-17%	-20%	?	nt	-2%	nt
COc1cccc2[nH]c3c(N4CCCCC4)ncnc3c12	-19%	-25%	10%	67	15%	45*
COc1ccc(CNC(=O)C2CCN(C(=O)[C@@H]3Cc4ccccc4CN3)CC2)cc1	nt	nt	nt	24	nt	-7
Cc1ccc2c(=O)cc(C(=O)Nc3ccc(S(=O)(=O)Nc4onc(C)c4C)cc3)oc2c1	-1%	-7%	2%[46.1 µM]	-6	0%[46.1 µM]	-5

Screening data deposited in PubChem by National Center for Advancing Translational Sciences (NCATS).
